Test results as given in PubChem BioAssay AID1159580 (chemical genetic matrix, 2015).
Hit rate of the full screen: of about 5,500 compounds, about 2,000 (36%) were called active. Inconclusive results (about 18%) are left out. Cut-off read from the data, not from the text of the source: active = normalized growth mostly below about 0.91 (no sharp cut-off); inconclusive = no clear call, values can overlap the other calls; inactive = mostly above about 0.92. This is one part of the list.

Experiment: chemical genetic growth profiling, strain panel (AID 1159580);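 note: tested at 20 µM; growth read once vehicle control cultures reached saturation at 30 °C; 1 = growth at the plate median or of vehicle wells; lower values mean less growth of the strain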
Conditions: S. cerevisiae deletion strains, growth OD

Measured: normalized growth

C=C1C2CC[C@@]3(C)[C@H](c4ccoc4)OC(=O)C[C@]13O[C@H]1CC(=O)C(C)(C)[C@H](C(OC(C)=O)C(=O)OC)[C@@]21C (stereo not given in full)
inactive: locus YAL021C, strain ccr4, hits give low values 1 | locus YAL026C, strain drs2, hits give low values 1.03 | locus YAL030W, strain snc1, hits give low values 1 | locus YBL061C, strain skt5, hits give low values 1.02 | locus YBR009C, strain hhf1, hits give low values 1.02 | locus YBR021W, strain FUR4, hits give low values 0.999 | locus YBR023C, strain chs3, hits give low values 0.998 | locus YBR171W, strain sec66, hits give low values 1.02 | locus YBR229C, strain ROT2, hits give low values 0.994 | locus YBR231C, strain swc5, hits give low values 1.04 | locus YBR279W, strain paf1, hits give low values 1.01 | locus YCL011C, strain gbp2, hits give low values 0.993 | locus YCL016C, strain dcc1, hits give low values 0.983 | locus YCL029C, strain bik1, hits give low values 1 | locus YCL069W, strain vba3, hits give low values 1 | locus YCR088W, strain abp1, hits give low values 1.01 | locus YDL005C, strain med2, hits give low values 1.01 | locus YDL035C, strain GPR1, hits give low values 0.978 | locus YDL040C, strain nat1, hits give low values 1 | locus YDL074C, strain BRE1, hits give low values 1.01 | locus YDL101C, strain DUN1, hits give low values 1.01 | locus YDL185W, strain tfp1, hits give low values 1.01 | locus YDL192W, strain arf1, hits give low values 0.998 | locus YDR001C, strain nth1, hits give low values 1.02 | locus YDR069C, strain doa4, hits give low values 1.03 | locus YDR101C, strain arx1, hits give low values 0.978 | locus YDR137W, strain rgp1, hits give low values 0.872 | locus YDR150W, strain NUM1, hits give low values 0.985 | locus YDR159W, strain sac3, hits give low values 1.05 | locus YDR162C, strain NBP2, hits give low values 0.985 | locus YDR195W, strain ref2 1.02 | locus YDR297W, strain sur2, hits give low values 1.02 | locus YDR318W, strain mcm21, hits give low values 1.01 | locus YDR334W, strain swr1, hits give low values 1.01 | locus YDR335W, strain msn5, hits give low values 1.01 | locus YDR388W, hits give low values 1.01 | locus YDR392W, strain spt3, hits give low values 0.922 | locus YDR502C, strain sam2, hits give low values 1.02 | locus YEL003W, strain gim4, hits give low values 1.03 | locus YEL037C, strain rad23, hits give low values 1.01 | locus YEL061C, strain CIN8 (second series), hits give low values 1.01 | locus YEL061C, strain CIN8, hits give low values 0.99 | locus YER015W, strain faa2, hits give low values 1 | locus YER016W, strain bim1, hits give low values 1.01 | locus YER110C, hits give low values 1.01 | locus YER111C, strain swi4, hits give low values 1.02 | locus YER155C, strain BEM2 (second series), hits give low values 1.06 | locus YER155C, strain BEM2, hits give low values 1.02 | locus YER167W, strain BCK2, hits give low values 1 | locus YFR010W, strain ubp6, hits give low values 1.04 | locus YGL078C, strain dbp3, hits give low values 1.01 | locus YGL086W, strain mad1, hits give low values 0.987 | locus YGL167C, strain pmr1, hits give low values 1.01 | locus YGL173C, strain kem1, hits give low values 1.03 | locus YGL227W, strain vid30, hits give low values 1.01 | locus YGL240W, strain doc1, hits give low values 1.03 | locus YGL248W, strain PDE1, hits give low values 1.01 | locus YGL253W, strain hxk2, hits give low values 0.99 | locus YGR135W, strain pre9, hits give low values 1.05 | locus YGR252W, strain gcn5, hits give low values 1.02 | locus YHR013C, strain ard1, hits give low values 0.983 | locus YHR027C, strain rpn1, hits give low values 1.02 | locus YHR079C, strain IRE1 (second series), hits give low values 0.997 | locus YHR094C, strain hxt1, hits give low values 1.01 | locus YHR129C, strain ARP1, hits give low values 1.01 | locus YHR142W, strain chs7, hits give low values 0.977 | locus YHR200W, strain rpn10, hits give low values 1.01 | locus YIL066C, strain RNR3, hits give low values 0.976 | locus YIL073C, strain SPO22, hits give low values 1.01 | locus YIL125W, strain kgd1, hits give low values 0.994 | locus YIR030C, strain dcg1, hits give low values 0.997 | locus YJL092W, strain hpr5, hits give low values 1.02 | locus YJL095W, strain BCK1 (second series), hits give low values 1.02 | locus YJL095W, strain BCK1, hits give low values 1.04 | locus YJL115W, strain asf1, hits give low values 1.01 | locus YJL129C, strain trk1, hits give low values 1 | locus YJL134W, strain LCB3, hits give low values 0.998 | locus YJL154C, strain vps35, hits give low values 1.01 | locus YJL164C, strain tpk1, hits give low values 0.995 | locus YJL166W, strain qcr8, hits give low values 1.03 | locus YJL168C, strain set2, hits give low values 1 | locus YJL187C, strain SWE1 (second series), hits give low values 1.03 | locus YJL187C, strain SWE1, hits give low values 1 | locus YKL009W, strain mrt4, hits give low values 0.983 | locus YKL068W, hits give low values 1 | locus YKL085W, strain MDH1 (second series), hits give low values 0.981 | locus YKL085W, strain MDH1, hits give low values 0.981 | locus YKL160W, strain elf1, hits give low values 0.976 | locus YKR001C, strain vps1, hits give low values 0.995 | locus YKR026C, strain gcn3, hits give low values 1.01 | locus YKR091W, strain srl3, hits give low values 1 | locus YLL001W, strain dnm1, hits give low values 0.992 | locus YLL026W, hits give low values 1 | locus YLL041C, strain sdh2, hits give low values 1.01 | locus YLR027C, strain aat2, hits give low values 1.02 | locus YLR039C, strain RIC1, hits give low values 0.917 | locus YLR058C, strain SHM2, hits give low values 1.01 | locus YLR102C, strain apc9, hits give low values 1 | locus YLR221C, strain rsa3, hits give low values 1.04 | locus YLR258W, strain gsy2, hits give low values 1.02 | locus YLR262C, strain YPT6 (second series), hits give low values 0.892 | locus YLR268W, strain sec22, hits give low values 0.987 | locus YLR320W, strain mms22, hits give low values 1.03 | locus YLR342W, strain FKS1 (second series), hits give low values 0.978 | locus YLR342W, strain FKS1, hits give low values 1 | locus YLR357W, strain rsc2, hits give low values 1.02 | locus YLR370C, strain arc18, hits give low values 0.998 | locus YLR371W, strain rom2, hits give low values 1 | locus YLR384C, strain iki3, hits give low values 1.03 | locus YLR418C, strain cdc73, hits give low values 1.01 | locus YML016C, strain PPZ1, hits give low values 1 | locus YML032C, strain rad52, hits give low values 1.01 | locus YML120C, strain ndi1, hits give low values 1.01 | locus YML124C, strain tub3, hits give low values 1 | locus YMR058W, strain fet3, hits give low values 1.03 | locus YMR078C, strain ctf18, hits give low values 1.01 | locus YMR125W, strain sto1, hits give low values 0.996 | locus YMR129W, hits give low values 1.01 | locus YMR205C, strain PFK2, hits give low values 0.992 | locus YMR223W, strain ubp8, hits give low values 1.01 | locus YMR231W, strain pep5, hits give low values 1.01 | locus YMR307W, strain GAS1, hits give low values 0.996 | locus YNL067W, strain RPL9B, hits give low values 1.03 | locus YNL071W, strain lat1, hits give low values 0.993 | locus YNL209W, strain ssb2, hits give low values 0.993 | locus YNL233W, strain BNI4, hits give low values 1.01 | locus YNL248C, strain rpa49, hits give low values 1.04 | locus YNL250W, strain rad50, hits give low values 1.03 | locus YNL271C, strain bni1, hits give low values 1 | locus YNL298W, strain CLA4, hits give low values 1.01 | locus YNL307C, strain MCK1, hits give low values 1.01 | locus YNL322C, strain KRE1 (second series), hits give low values 1.02 | locus YNR049C, strain mso1, hits give low values 1.01 | locus YNR052C, strain pop2, hits give low values 1.02 | locus YOL006C, strain TOP1, hits give low values 0.972 | locus YOL012C, strain htz1 0.586 | locus YOL147C, strain pex11, hits give low values 1 | locus YOR001W, strain rrp6, hits give low values 1.04 | locus YOR061W, strain CKA2, hits give low values 0.997 | locus YOR069W, strain VPS5, hits give low values 1 | locus YOR070C, strain gyp1, hits give low values 1.03 | locus YOR080W, strain dia2, hits give low values 1.01 | locus YOR083W, strain WHI5, hits give low values 0.978 | locus YOR106W, strain vam3, hits give low values 0.958 | locus YOR136W, strain idh2, hits give low values 0.997 | locus YOR144C, strain elg1, hits give low values 1 | locus YOR184W, strain ser1, hits give low values 0.972 | locus YOR265W, strain rbl2, hits give low values 0.996 | locus YOR270C, strain vph1, hits give low values 0.904 | locus YOR290C, strain snf2, hits give low values 0.95 | locus YOR316C, strain cot1, hits give low values 1 | locus YPL051W, strain arl3, hits give low values 1.01 | locus YPL078C, strain atp4, hits give low values 0.958 | locus YPL106C, strain sse1, hits give low values 1.04 | locus YPL240C, strain hsp82, hits give low values 1.01 | locus YPR119W, strain clb2, hits give low values 1.01 | locus YPR141C, strain kar3, hits give low values 1 | locus YPR163C, strain tif3, hits give low values 1.01 | locus YPR167C, strain met16, hits give low values 0.999 | strain wtn01, hits give low values 0.993
